Screening data as filed in PubChem BioAssay.
Rows were chosen to be rich in hits. Some 21% of all compounds tested hit in one or more screens of this group.
D3 ag = activates the human D3 dopamine receptor. P35462. D3R DiscoveRx beta-arrestin cells, luminescence, 90 min. AID 652048. max activation, %. actives 0.58% (n = 410,000); in the data active means max activation above about 30%; further: 0% is about no effect
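Agonist mode: compounds and dopamine controls were applied to plated cells for 90 min at 37 degrees C after an overnight attachment at 1500 cells/well. Luminescent read-out followed 30 - 60 minutes at room temperature with DiscoveRx detection reagent.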
DT40 TDP1 CPT = DT40-hTDP1 cell growth loss with CPT | AID 686979 | Potency, µM (highest dose often 46.2 µM), for inactives: at the highest dose activity change, negative = growth inhibition, usual class: inhibitors | actives 12% (n = 420,000) | chicken DT40 Tdp1-/-;hTDP1 cells + 20 nM CPT, ATP luminescence, 48 h; further: potency means the concentration at half of the fitted maximal effect; on the % scale 0 is the no-effect control and ±100 the full control effect; nearly all actives have a fitted effect of over 55% in size
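Cell growth measured by CellTiter-Glo luminescence after a minimum 48 h, 37 C compound exposure with 20 nM CPT in Tdp1-knockout DT40 cells stably expressing hTDP1, seeded 400/well; qHTS titration format.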
IL1B secr inh = inhibitors of inflammasome signaling (IL-1 beta secretion) | THP-1 LPS/ATP IL-1B secretion, AlphaLISA, 16 h; hits give low values | activity change, % at 57.5 µM | actives 4.7% (n = 360,000) | AID 743279; in the data active means activity change below about -50%; inconclusive means mostly about -30% to -49%; further: on the % scale 0 is the no-effect control and ±100 the full control effect
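Secreted IL-1B measured by AlphaLISA bead assay after 16 h compound exposure of THP-1 cells; compounds (final up to 57.5 uM) added 1 h before LPS (250 ng/mL) and ATP (1.25 mM) stimulation; lower signal means less secretion.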
D3 antag = blocks the human D3 dopamine receptor. actives 2.5% (n = 360,000). AID 652054. max response, negative = inhibition, %. D3R cells, DiscoveRx beta-arrestin luminescence, antagonist mode; hits give low values; in the data active means max response below about -50%; inconclusive means no clear call, values can overlap the other calls; further: on the % scale 0 is the no-effect control and ±100 the full control effect
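Cells expressing the human receptor were seeded at 1500 cells/well, incubated overnight at 37 degrees C in 5% CO2, then exposed to library compounds with dopamine controls for 90 minutes at 37 degrees C before luminescent detection.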
DT40 TDP1 no CPT = qHTS for Inhibitors of human tyrosyl-DNA phosphodiesterase 1 (TDP1): qHTS in cells in absence of CPT; AID 686978, 2013; DT40 Tdp1-/- hTDP1 cells, no CPT, ATP luminescence, 48 h; actives 15% (n = 420,000); Potency, µM (top dose mostly 46.2 µM), for inactives: at the highest dose activity change, negative = growth inhibition, hits mostly inhibitors; further: potency means the concentration at half of the fitted maximal effect; on the % scale 0 is the no-effect control and ±100 the full control effect; nearly all actives have a fitted effect of over 55% in size
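A cellular qHTS used chicken DT40 cells lacking endogenous Tdp1 but carrying stably transfected human TDP1. Compounds were applied without camptothecin, and cell growth kinetics were judged by ATP-dependent luminescence after ≥48 hr.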
ClpP mod = qHTS Assay for Activators of ClpP; ATP-dependent Clp protease proteolytic subunit (Bacillus subtilis (strain 168)), P80244; purified B. subtilis ClpP, FRET peptide cleavage, 20 min; Potency, µM (doses to about 57.5 µM), without a hit: at the top dose activity change, negative = active; actives 1.9% (n = 340,000); AID 651965, 2013; active means well fitted falling curve with a large enough effect; inconclusive means small, poorly fitted or top-dose-only effect; inactive means no such curve, though single readings can be large or run the other way; further: potency means the concentration at half of the fitted maximal effect; the source files actives as falling curves though it sought activators and does not explain the sign; nearly all actives have a fitted effect of over 65% in size
Target sequence (P80244 whole entry, looked up): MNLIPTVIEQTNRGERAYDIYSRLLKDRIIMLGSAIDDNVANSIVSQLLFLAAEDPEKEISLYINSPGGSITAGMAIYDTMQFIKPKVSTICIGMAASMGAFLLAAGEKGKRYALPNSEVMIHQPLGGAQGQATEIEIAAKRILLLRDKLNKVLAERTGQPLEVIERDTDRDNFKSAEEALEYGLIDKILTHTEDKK
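FRET quenching reversal measured ClpP activation: 10 microg/mL B. subtilis ClpP at pH 8 with the FRET-FV decapeptide, read at 430 nm after 320 nm excitation. The 20-min minus 0-min signal was scaled between DMSO/no-enzyme wells and ADEP (5.8 microM final).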
* = called active by the depositor; ? = inconclusive; / = no result given; [ ] = dose if it differs, or a comment. Unless noted, the call rests on the fitted dose curve; in most records, active means well fitted inhibition curve with a large enough effect; inconclusive means small, poorly fitted or top-dose-only effect; inactive means flat fitted curve, though single readings scatter.

SMILES	D3 ag	DT40 TDP1 CPT	IL1B secr inh	D3 antag	DT40 TDP1 no CPT	ClpP mod
Cc1cnc(C(=O)Nc2cccc3cccnc23)cn1	0.1	0.0073µM*	197.7	8.0	0.0092µM*	-7.7%
Cc1ccc(CNC(=O)CSc2nc3ccsc3c(=O)n2-c2ccc(Br)cc2)cc1	0.6	?	/	/	?	-2.3%
CCOc1ccc(NC(=O)Cn2cc(C(C)=O)c3ccccc32)cc1	9.4	?	41.3	2.5	?	/
O=C(Nc1ccccc1)C1=C[C@H](c2ccc3c(c2)OCO3)C[C@H](OCc2ccc(CO)cc2)O1	-2.9	-11.7%	?	-14.1	-20.4%	-10.1%
COc1cccc(-c2nc(S(=O)(=O)c3ccccc3)c(N3CCC(C)CC3)o2)c1	10.3	?	/	/	8.2µM*	-12.7%
COc1ccc(Cl)cc1NC(=O)CN(C)C(=O)C1CCN(C(=O)Nc2ccccc2)CC1	8.7	-4.8%	-2.7	-5.2	-6.2%	0.6%
O=C(N/N=C/c1ccc(OC(=O)c2cccs2)cc1)c1cccc(F)c1	5.0	23.1µM*	-12.5	-15.1	20.6µM*	-2.8%
Cc1onc(-c2ccccc2)c1C(=O)OCc1nnc(-c2ccccc2)o1	-15.6	?	-7.5	-6.7	?	/
O=C(COC(=O)COc1ccc2c(c1)CCC2)Nc1ccccc1C(F)(F)F	-17.1	?	13.2	0.0	-0.3%	1.6%
Cc1cc(N2CCN(c3ncccn3)CC2)nc2c(C)cccc12	35.9*	?	39.9	17.8	14.6µM*	-2.3%
COc1cc(NC(=NS(=O)(=O)c2ccccc2)c2ccccc2)ncn1	-30.2	?	10.9	-99.7*	-26.5%	/
O=C(C[n+]1ccccc1)N/N=C/c1c(F)cccc1Cl	-5.2	?	0.0	10.6	?	-0.4%
CCOc1ccc(-c2nonc2NC(=O)COc2ccc(C)c(C)c2)cc1OCC	-7.1	-25.1%	/	/	-17.1%	1.3%
CNc1ccc(C(=O)c2ccccc2C(=O)O)cc1[N+](=O)[O-]	-1.3	-2.6%	-16.2	-20.1	?	-3.5%
C=CCNC(=O)/C(C#N)=C/c1c(C)nn(-c2ccccc2)c1Cl	7.0	?	-67.9*	17.8	?	/
CC1=CC(C)(C)N(C(=O)CN2C(=O)CCC2=O)c2ccccc21	9.7	-7.3%	-2.3	0.5	-3.2%	0.8%
CC(C)[C@H](NC(=O)c1cccc(S(=O)(=O)N2CCOCC2)c1)C(=O)Nc1nc2ccccc2s1	-4.0	?	-53.6*	0.7	?	0.6%
COc1cc(/C=C(/C#N)c2nc(-c3cc4ccccc4oc3=O)cs2)ccc1O	-5.4	-1.6%	/	/	2.91µM*	-0.7%
O=C(Nc1cccc(C(F)(F)F)c1)C1Cc2c(-c3ccccc3Oc3ccccc3)ccnc2O1 (stereo unspecified)	3.6	23.1µM*	-23.2	19.2	16.4µM*	-7.3%
COc1ccc(C(=O)Nc2ccc(-c3n[nH]c(=S)o3)cc2)cc1OC	-0.5	-12.0%	-1.8	-4.3	-26.7%	-14.5%
Cc1[nH]c(-c2ccccn2)nc(=S)c1Cl	28.3	10.3µM*	/	-0.1	?	/
CCN(CC)S(=O)(=O)c1ccc2oc(Nc3ccc(OC)cc3OC)nc2c1	-28.0	?	24.8	-0.4	18.4µM*	-2.0%
COc1ccc(CNC(=O)C2CCCN(c3nnc(C)c4c(C)n(-c5ccc(C)cc5)nc34)C2)cc1 (stereo unspecified)	10.9	13µM*	/	/	20.6µM*	?
Cc1nc(C)n(CC(=O)N2CCOc3ccc(CN4CCN(C)C[C@@H]4c4ccccc4)cc3C2)n1	/	-8.8%[9.04 µM]	/	/	-16.2%	/
COc1cc(NC(=O)CSc2cc(=O)n(C)c3ccccc23)cc(OC)c1OC	10.4	10.3µM*	/	/	?	-6.5%
